# Screens as filed in PubChem.
# TR SRC2 fluor cs: alters Texas Red total fluorescence, flagging assay interference | AID 1479 | Potency, µM (highest dose often 106 µM), for inactives: at the top dose fluorescence change, negative = quenching | TRb/SRC2 Texas Red total fluorescence interference | actives 0.29% (n = 280,000); active means well fitted curve in either direction with a large enough effect; inconclusive means small, poorly fitted or top-dose-only effect
#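 Human TRb ligand-binding domain at 0.6 uM with 20 nM Texas Red SRC2 peptide in Tris buffer containing 1 uM T3 and 5% DMSO, incubated with compound 5 h at ambient temperature. Total fluorescence (555/632 nm) calculated as parallel + 2 × perpendicular.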
# Tau fibril FP: tau fibrillization inhibition (FP); P10636; K18 P301L tau heparin fibrillization, Alexa594 FP, 6 h; Potency, µM (titrated, usually from 57.7 µM), for the others: top-dose activity, negative = inhibition, usual class: inhibitors; actives 0.39% (n = 280,000); AID 1468; further: nearly all actives have a fitted effect of over 55% in size
# Target sequence (P10636 561-689 P618L limits assumed): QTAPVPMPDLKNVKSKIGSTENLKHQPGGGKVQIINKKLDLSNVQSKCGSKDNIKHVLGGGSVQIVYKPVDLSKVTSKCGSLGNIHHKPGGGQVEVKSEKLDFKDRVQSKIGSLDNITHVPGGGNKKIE
#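 Heparin (20 uM) drove fibril formation of recombinant tau K18 P301L, 15 uM unlabeled with 0.24 uM Alexa 594 label, for 6 hr at 37 C in 100 mM sodium acetate pH 7. Fluorescence polarization (555/632 nm) read 1 hr after 30 uM ThT.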
# Tau fibril ThT: blocks human tau fibril formation measured by thioflavin T; Potency, µM (highest dose often 57.4 µM), inactives show at the top dose activity, negative = inhibition, usual class: inhibitors; actives 2.1% (n = 270,000); P10636; recombinant tau K18 P301L, heparin-induced fibrillization, ThT fluorescence; further: nearly all actives have a fitted effect of over 55% in size
#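 ThT emission at 510 nm, taken 1 hr after adding 30 uM dye, quantifies aggregates formed when 20 uM heparin acts on human tau K18 P301L for 6 hr at 37 C.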
# TRb SRC2 PPI: disrupts binding of human TR beta to SRC2 | TRbeta-SRC2 peptide binding, fluorescence polarization; receptor liganded with 1 µM T3 | Potency, µM (titrated, usually from 106 µM), for inactives: top-dose activity change, negative = inhibition, hits mostly inhibitors | actives 0.065% (n = 280,000) | AID 1469;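 further: plate controls were bound peptide for no effect and peptide without receptor for full effect; nearly all actives have a fitted effect of over 50% in size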
# Target sequence (P10828 whole entry, looked up): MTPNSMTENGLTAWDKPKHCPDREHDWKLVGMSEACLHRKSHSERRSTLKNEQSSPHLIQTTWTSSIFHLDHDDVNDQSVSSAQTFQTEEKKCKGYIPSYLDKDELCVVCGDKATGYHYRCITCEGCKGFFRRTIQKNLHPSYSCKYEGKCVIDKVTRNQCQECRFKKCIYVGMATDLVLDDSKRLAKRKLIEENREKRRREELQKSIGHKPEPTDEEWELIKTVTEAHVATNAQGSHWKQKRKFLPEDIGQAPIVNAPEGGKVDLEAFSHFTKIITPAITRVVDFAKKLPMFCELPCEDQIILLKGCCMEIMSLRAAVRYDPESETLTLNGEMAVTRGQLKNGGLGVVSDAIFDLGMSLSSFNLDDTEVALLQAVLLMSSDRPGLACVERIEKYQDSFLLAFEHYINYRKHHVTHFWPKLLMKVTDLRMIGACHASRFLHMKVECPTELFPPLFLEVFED
#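 Read-out is fluorescence polarization (555 nm excitation, 632 nm emission) of a Texas Red SRC2 coactivator peptide; loss of signal reflects blocked binding to human TRb ligand-binding domain in the presence of 1 uM T3.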
# Tau fluor cs: counter-screen for tau fibril formation inhibitors | tau K18 P301L (four-repeat tau fragment) Alexa594 fluorescence, heparin fibrillization | Potency, µM (doses to about 57.7 µM), inactives show at the top dose activity change, negative = decrease | actives 0.93% (n = 280,000); further: nearly all actives have a fitted effect of over 55% in size
#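 Human K18 P301L tau (15 uM unlabeled plus 0.24 uM Alexa 594-labeled, final) in 100 mM sodium acetate pH 7 was mixed with compound and 20 uM heparin and incubated 6 hr at 37 C.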
# * hit, by the source's call; ? = inconclusive; · = no result shown; [ ] = dose if it differs, or a comment. Shown are actives, neighbours in structure and some others; about 3% of the full set was active somewhere. Unless noted, the call rests on the fitted dose curve; in most records, active means well fitted curve in the direction sought with a large enough effect; inconclusive means small, poorly fitted or top-dose-only effect, or another doubt; inactive means no such curve, though single readings can be large; an effect the other way counts as inactive or inconclusive. Unless noted, on the % scale 0 is the no-effect control and ±100 the full control effect; potency means the concentration at half of the fitted maximal effect.
SMILES,TR SRC2 fluor cs,Tau fibril FP,Tau fibril ThT,TRb SRC2 PPI,Tau fluor cs
CC(=O)N[C@@H](CCCNC(=N)N)C(=O)N[C@H](CC1CCCCC1)C(=O)N[C@@H]1CCC2SC[C@@H](C(=O)N[C@H](CCCNC(=N)N)C(=O)N[C@H](Cc3ccc(Cl)cc3)C(N)=O)N2C1=O (stereo partly specified),-3%,·,·,2%,·
COc1ccc(CNc2nc(-c3ccco3)nn2C(=O)CC(C)C)cc1,79µM*[quencher],-11%,-13%,-13%,-21%
O=C(O)CN(CCCN(CC(=O)O)CC(=O)O)CC(=O)O,-1%[201 µM],·,·,1%[201 µM],·
CC(/C=C1\SC(=O)N(CC(=O)Nc2ccc(O)cc2)C1=O)=C\c1ccccc1,-1%,-8%,6%,-14%,-5%
Cc1cccc(N=N/C(=C\O)C(=O)c2cccs2)c1,-5%,-7%,28µM*,-2%,-17%
Cc1ccc(/C=C2/C(=O)c3ccc(C(=O)O)cc3C2=O)o1,-12%,?,5.6µM*,16%,-20%
O=C1C(Cl)=C(NCCN2CCCCC2)C(=O)c2ccccc21,-1%,-4%,10µM*,1%,?
CC(/C=C1\SC(=S)N(CC(=O)N2CCN(c3ccccc3)CC2)C1=O)=C\c1ccccc1,0%,2%,?,0%,-22%
CCOc1ccccc1NC(=O)c1c(NCc2sccc2C)sc2c1CCC(C)C2 (stereo unspecified),0.14µM*[quencher],8%,-13%,?,-11%
CC(C)Cn1cc(C(=O)NCc2cccs2)c2c3ccccc3n(C)c2c1=O,-5%,-5%,10µM*,4%,-27%
Cc1ccc(-c2cn3c(n2)sc2cc(C(=O)NCc4cccs4)ccc23)cc1,3.2µM*[quencher],1%,-11%,-15%,-9%
C(=Nc1ccc(Nc2ccccc2)cc1)c1ccc2ccccc2c1,?,?,7.9µM*,7%,8.9µM*[quencher]
CCc1ccc(S(=O)(=O)ON2C(=O)c3ccccc3C2=O)cc1,-7%,?,16µM*,-1%,-13%
COc1cc(NCc2ccc3nc(N)nc(N)c3c2C)cc(OC)c1OC,-18%,?,20µM*,-3%,?
O=[N+]([O-])c1ccc(O)c(C2=NNC(c3ccccc3F)C2)c1 (stereo unspecified),-4%,6%,16µM*,6%,-26%
Cc1ccc(F)cc1NC(=O)Nc1cc(C(C)(C)C)nn1C,-2%,5%,-5%,-6%,-27%
Cc1ccc2c(c1)c1c(c(=O)n(-c3ccccc3)c(=O)n1Cc1ccccc1C)n2C,-3%,1%,1%,-1%,0%
COc1cc(/C=C(/C(=O)c2cccs2)c2nc3ccccc3[nH]2)ccc1O,1%,2%,?,10%,?
Cc1ccc2scc(N3CCc4ccccc4C3)c(=O)c2c1,0%,?,7.1µM*,-3%,?
CC(=O)Nc1sc(NC(=O)c2ccc([N+](=O)[O-])cc2)nc1-c1cccs1,-2%,2%,7.9µM*,0%,?
O=C(CSC1=Nc2ccccc2N=C(c2ccc(F)cc2)C1)NCc1ccccc1Cl,-1%,-7%,-17%,0%,-15%
O=C(Cn1cc(SCc2c(F)cccc2Cl)c2ccccc21)N1CCCC1,-3%,-3%,-7%,6%,-9%
O=C(/C=C/c1ccco1)N1CCN(c2ccccc2)CC1,0%,1%,-13%,1%,8%
CCN(C(=O)CCn1cnc2onc(-c3ccc(F)cc3)c2c1=O)c1ccc(OC)cc1,3%,8%,-17%,-9%,-22%
COc1ccc(-c2nc(CSc3nncn4c3cc3oc(C)cc34)c(C)o2)cc1,-1%,5%,?,3%,-10%
SMILES,TR SRC2 fluor cs,Tau fibril FP,Tau fibril ThT,TRb SRC2 PPI,Tau fluor cs
CO[C@H]1C[C@@H]2C[C@H](O)C[C@@H](CC(=O)O[C@@H](/C=C\CC(C)C)C[C@@H]3CC[C@H](C)[C@@H](C1)O3)O2,?,-8%[11.6 µM],-10%[11.5 µM],-16%[11.2 µM],-15%[11.6 µM]
O=C(Nc1nc2ccccc2s1)Nc1ccc([N+](=O)[O-])cc1Cl,-1%,-4%,?,-1%,?
CCc1ccccc1NC(=O)Cn1c(=O)n(CC(=O)NCCc2ccccc2)c(=O)c2ccccc21,0%,-12%,12%,-1%,7%
O=c1[nH][nH]c(-c2ccccc2O)c1C(C[N+](=O)[O-])c1cccc(Cl)c1 (stereo unspecified),-1%[53 µM],-14%,25µM*,-2%[53 µM],?
O=c1c(O)c(-c2ccc(O)c(O)c2)oc2ccccc12,-9%,10%,14µM*,-3%,?
Cc1csc2nc(-c3ccc(NS(=O)(=O)c4cccc(F)c4)cc3)cn12,-1%,?,-15%,-9%,?
CCOC(=O)c1c(C)sc(-c2c(-c3ccc(OC)c(F)c3)[nH]c3c2c(=O)[nH]c(=O)n3C)c1O,8%,13%,?,8%,13µM*[quencher]
Cc1ccc(C)c(N2CCN(C(=O)CS(=O)(=O)c3cccc4nsnc34)CC2)c1,0.035µM*[quencher],8%,-15%,-29%,-7%
CCCC[C@@H]1C[C@H]1C(NC(=O)c1cccs1)c1ccc(-c2ccccc2)cc1 (stereo partly specified),-3%,-10%,-4%,-7%,-1%
Cc1cc(O)c(C=O)c2c1C(=O)Oc1c(C)c(O)c3c(c1O2)C(O)OC3=O (stereo unspecified),-6%,?,7.9µM*,5%,?
Nc1ccc(-c2nc3c(Cl)cc(N)cc3[nH]2)cc1,-9%,?,20µM*,5%,?
CC(C)(C)OC(=O)CNC(=O)c1[nH]cnc1C(=O)Nc1ccc(CNC(=O)OC(C)(C)C)cc1,-2%,?,14%,-5%,?
CN1CCc2nc(SCC(=O)Nc3ccc(OC(F)(F)F)cc3)c(C#N)c(-c3cccs3)c2C1,-9%,-1%,12%,-2%,-3%
Oc1ccc(/C=N/Nc2nc(-c3ccc(Cl)cc3)cc(C(F)(F)F)n2)cc1,-4%,?,18µM*,4%,25µM*[quencher]
Cc1ccc(C)c(N2CCN(C(=O)C(CC(C)C)NS(=O)(=O)c3ccc4nc(C)sc4c3)CC2)c1 (stereo unspecified),-1%,6%,-12%,3%,-14%
COc1ccccc1-c1nc2c(c(SCc3ccc(F)cc3Cl)n1)Cc1c(CO)cnc(C)c1O2,-3%,10%,0%,-4%,4%
O=C(Nc1ccc(F)cc1)C1=CC(=O)N2CCN=C2S1,0%,?,18µM*,-1%,-14%
